From PubChem BioAssay AID504773 (Broad Institute, 2011)
Measured potencies and affinities stand elsewhere. Activity calls are given as the source filed them.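 How the source made its calls: active means polarization signal falls with dose and the fitted half-maximal concentration is at or below ten times the sample's top valid dose; inconclusive means flat curve at 30 to 70% inhibition, or poor fit; inactive means signal rises, flat within 30%, or potency beyond limit.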

What follows are molecules tested against Golgi-associated PDZ and coiled-coil motif-containing protein (Homo sapiens) (UniProt Q9HD26) (assay: potency against CAL PDZ-peptide interaction – biochemical, fluorescence polarization, Cerulean-tagged CAL PDZ, cherry-picks, dose response (AID 504773)). Conditions: CAL PDZ-peptide binding, 1 h; series mostly up to 50 µM.

outcome, inactive:
CN(Cc1nccn1C)C(=O)c1cc(COc2ccc3ncccc3c2)on1, Cc1ccccc1CN(C)C(C)C(=O)Nc1ccccc1F (configuration not stated), Cc1ccc(/C=N/NC(=O)NN(C)c2ncc(C(F)(F)F)cc2Cl)cc1, CC1=C(C#N)C(Nc2ccc(Cl)cn2)(C(F)(F)F)C(=O)N1 (configuration not stated), O=C(Nc1nccs1)c1ccc(F)c(S(=O)(=O)N2CCOCC2)c1, CCOC(=O)c1nc(NCCc2ccccc2)sc1C, CCN1C(=O)CS/C1=N\S(=O)(=O)c1ccc(Cl)cc1, COn1c(SCc2ccccc2)nc2ccccc2c1=O, COc1ccc(CSc2ncnc3sccc23)cc1F, Cc1cccc(C(=O)Nc2ccc(C(=O)/C=C/c3ccncc3)cc2)c1, C/C(=N\NC(=O)C(O)c1ccccc1)c1ccc(Cl)s1 (configuration not stated), CC(=O)Nc1ccc(N/C=C/C(=O)c2ccccc2)cc1, Cc1ccc(CN(C(=O)c2ccco2)C(C(=O)NC2CCCC2)c2cccnc2)cc1 (configuration not stated), O=C(NC12CC3CC(CC(C3)C1)C2)c1ccco1, CC1CCN(CCCNC(=O)c2ccc3c(=O)n(Cc4ccc(Cl)cc4)c(=S)[nH]c3c2)CC1, COc1cc(C(=O)NC(C)CCc2ccccc2)cc(OC)c1OC (configuration not stated), CCOc1ccc(NC(=O)c2nsc(Cl)c2Cl)cc1, COc1ccc(S(=O)(=O)N2CC(=O)Nc3ccccc32)cc1F, Cc1cc(C)nc(/N=C(\N)N2CCc3ccccc32)n1, CC(CN1CCCC1)OC(=O)C(c1ccccc1)c1ccccc1 (configuration not stated), CC(O)CNCCCOc1cccc(Oc2ccccc2)c1 (configuration not stated), CCCNC(=O)C(=O)NCC1CCCN1CC (configuration not stated), Cc1c(Cl)c(C(=O)N2CCCC2)nn1C, O=C(COc1ccccc1)N1CCCCCCC1, CSc1cccc(NC(=O)N2CCCC(CNS(=O)(=O)Cc3ccccc3)C2)c1 (configuration not stated), O=C(OCc1ccc(Br)cc1)c1cccnc1, CCOC(=O)/C=C/C(=O)OCC(=O)Nc1ccc([N+](=O)[O-])cc1, Cc1cc(C)c2nc(-c3ccncc3)cc(C(=O)N3CCN(Cc4ccccc4Cl)CC3)c2c1, C/C(=C/c1ccccc1)C(=O)N1CCN(c2ccccc2)CC1, CCN(CC)Cc1c(O)ccc2c1O/C(=C\C=C\c1ccccc1)C2=O, CCN(CC)CCC(=O)N1c2ccccc2CCc2ccc(NC(=O)OC(C)C)cc21, O=C(c1ccccc1Cl)N(Cc1ccc(Cl)c(Cl)c1)N1C(=O)CCCC1=O, COCC(=O)NNC(=O)c1ccc(OC)cc1, COC(=O)c1ccc(CNC(=O)COC(=O)c2cc(Cl)nc(Cl)c2)cc1, Cc1c(NC(=O)CN2CCC(C(N)=O)CC2)cccc1[N+](=O)[O-], COCC(=O)Nc1ccc2nc3n(c(=O)c2c1)CCCCC3, CC(=O)Nc1ccc(Nc2ccc3nonc3c2[N+](=O)[O-])cc1
